Our source for the PBM binding z-score values is the supplement of paper PMC6555819.

One assay concerns PPARg:RXRa 270nM:90nM, anti-RXR (NR concentration 270 nM, RXRa partner concentration 90 nM). Kind of assay: PBM binding z-score (relative to random genomic background probes); higher = stronger binding; sequences stand for … in GC…GCGATTGACAGCGTAGAATGAAGG
In outline: (§1)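 Binding buffer was PBS pH 7.4 with 2% milk, 0.02% Triton X-100, 1 mM DTT, 0.2 mg/mL BSA and 0.4 mg/ml salmon testes DNA. In it, ligand-free nuclear receptor dimers were incubated 1 h on custom Agilent 4×180K protein-binding microarrays carrying double-stranded probes. Antibodies against each partner (one per run) detected binding, and z-scores were calculated against random background probes after regression normalization of scanned fluorescence.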
The sequence ATCTCTAGGTAAAGATAGTTCGGTGAATGCAAAT came in with a PBM binding z-score of 0.307.
As to TCTAGCAGTCCAGAGGGTCACTCAAGAGGTACGG, the PBM binding z-score turned out to be 1.52.
CCTAGCAGGCCAATCTGGGACACTCAAGGCTTGA displayed a PBM binding z-score of -0.496.
As for TCTGACAGGTGAAGGTAACTCAGGTACGCAGTCG, the PBM binding z-score came out at 1.55.
As to TATACAGGCTCAAAGGCCAGAGTACGAATGTCGA, the PBM binding z-score turned out to be 1.75.
In turn, GGAACGAGGGCATTCGAGTTAATAGCATGGCGAT registered a PBM binding z-score of 0.939.
As for CCTACTGGGCCAATGGTCATTGATTCCAATGCTC, the PBM binding z-score stood at 5.51.
Regarding GCTGCTAGGTCAACTGATGGTCGGCTAAAGCTCG, the PBM binding z-score came out at 3.16.
ACTCGGAGGACCAAGGTCAGAGCTACGCCAGTGA: the PBM binding z-score amounted to 1.31.
Turning to GGAACGAAGGCAAAGTTGATAGCATCTGTCGACG, the PBM binding z-score was found to be 4.58.
In turn, GGAACGAGGGCATGCGAGTTGATAGCATGGCGAT had a PBM binding z-score of 0.516.
For TCTTGTAGATCACGCAGGTTAAGAAAGCCTGAGT, the PBM binding z-score was found to be 1.37.
As to TCTTGTAGAACAAGCAGGTTAAGAAAGCCTGAGT, the PBM binding z-score came to 1.19.
Regarding AATACCGGGTCATCGTAGGCCAGAGTACGCACAG, the PBM binding z-score was determined as 5.07.
Same read-out and setting: as for CCTAGCAGGCCAATCTGAGTCACTCAAGGCTTGA, the figure is -0.961.
Same read-out and setting: with AGTCAAAGTTCATCTAGGTAAGGTAAGATATGCT the figure was 6.34; with AGAACAAGGGCAATGAGTTGATAGCACGGGTGGC, 0.0922; with CAAACTAGGGCACAGAGGTCAAAGTCCGTGCGTA, 6.9.
Still for that read-out and setting: as for ATCGAAAGGTCGACGGGGTGAGTATACACCGTTT, the figure is 3.48; as for TAGCCGAGGTCATGGGCCAGTATACCACGCGAAC, 7.21.
TCTAGTTGGTCACGGAGGTAACACACGACGGGTA displayed a PBM binding z-score of 1.92.
Sequence CCTACTGGGCCAGGGTCATTGATCAGTCAAAGCA returned a PBM binding z-score of 3.68.
As for TCTGCTAGGTCAACGATGGACAGCTAATCTGCTA, the PBM binding z-score turned out to be 3.12.
Sequence TCATATAGGTAAAGGTTAAAGTCGAACGATATGA displayed a PBM binding z-score of 5.57.
On to ACTAGTAGGCCAAGTTTGGGTCACTCAAACAAAG, for which the PBM binding z-score came to 2.27.
TCTTGTAGAACAGCAGGTTAAGAAAGCTGGCCAA had a PBM binding z-score of 1.17.
As to CCTATTAGTTGACCATAAGGGCTACCGAAGCTCG, the PBM binding z-score turned out to be 0.0189.
For the sequence GCAGACAGGTGAAACGCGGGTAACTCAGGGTGGC, the PBM binding z-score is -0.106.
Consider CCTAGTTGGTCAGGAGGTCAAACACCGGATATGA, for which the PBM binding z-score turned out to be 3.96.
TCGAGTAGGTTACAAATGGGGCATTCAGCTTTCT came in with a PBM binding z-score of 1.21.
Sequence GCTGCTAGGTCAGGTAGGTCAGCTAACGGGTACG had a PBM binding z-score of 2.19.
In turn, CCTAGTTGGTGAAGGTCACACACGCTATAGGTAC gave a PBM binding z-score of 3.03.
On the same count and under the same terms, with CTACCAAGGTGAACAAGGCCGTTGATTACTATTC the figure was 0.527.
TATACAGGGTCAAAGGCCAGAGTCCGAATGTCGA returned a PBM binding z-score of 7.02.
Consider CGTCCAAGGTCAAAGGTCAGTGTAGAGATGACGG, for which the PBM binding z-score is 9.05.
Take GTACGAAGGTGAATAGGTCGTTGATGAGTAGGCG: the PBM binding z-score amounted to 1.87.
On the same count and under the same terms, as for CCTTACGGGTCAAGGTTATAGTACGGGTGGTACG, the figure is 4.77.
In the case of ACAATGAGGTTATTAAGATCAGGGAATTGCGGTC, the PBM binding z-score is 1.7.
In turn, TCGAGTAGGTTACCAATGGGGCACTCAGCTTTCT yielded a PBM binding z-score of 1.39.
In turn, CCTACTGGGCCATTCAGAGGTCCTTGATCATATG had a PBM binding z-score of 0.194.

A further assay relates to PPARg:RXRa 30nM:10nM, anti-RXR (NR concentration 30 nM, RXRa partner concentration 10 nM). The description is as above. In outline:
as §1
ATCTCTAGGTAAAGATAGTTCGGTGAATGCAAAT yielded a PBM binding z-score of 0.192.
TCTAGCAGTCCAGAGGGTCACTCAAGAGGTACGG returned a PBM binding z-score of 2.05.
CCTAGCAGGCCAATCTGGGACACTCAAGGCTTGA yielded a PBM binding z-score of -0.884.
As for TCTGACAGGTGAAGGTAACTCAGGTACGCAGTCG, the PBM binding z-score was 2.9.
The sequence TATACAGGCTCAAAGGCCAGAGTACGAATGTCGA displayed a PBM binding z-score of 0.77.
In the case of GGAACGAGGGCATTCGAGTTAATAGCATGGCGAT, the PBM binding z-score is 0.26.
On to CCTACTGGGCCAATGGTCATTGATTCCAATGCTC, for which the PBM binding z-score is 3.81.
The sequence GCTGCTAGGTCAACTGATGGTCGGCTAAAGCTCG returned a PBM binding z-score of 0.547.
Still for that read-out and setting: as for ACTCGGAGGACCAAGGTCAGAGCTACGCCAGTGA, the figure is 0.277; as for GGAACGAAGGCAAAGTTGATAGCATCTGTCGACG, 2.36; as for GGAACGAGGGCATGCGAGTTGATAGCATGGCGAT, -0.248.
Turning to TCTTGTAGATCACGCAGGTTAAGAAAGCCTGAGT, the PBM binding z-score came to 2.72.
On to TCTTGTAGAACAAGCAGGTTAAGAAAGCCTGAGT, for which the PBM binding z-score is 2.58.
On to AATACCGGGTCATCGTAGGCCAGAGTACGCACAG, for which the PBM binding z-score came to 2.01.
As to CCTAGCAGGCCAATCTGAGTCACTCAAGGCTTGA, the PBM binding z-score was -0.966.
Still for that read-out and setting: with AGTCAAAGTTCATCTAGGTAAGGTAAGATATGCT the figure was 3.3; with AGAACAAGGGCAATGAGTTGATAGCACGGGTGGC, -0.195; with CAAACTAGGGCACAGAGGTCAAAGTCCGTGCGTA, 4.71.
Regarding ATCGAAAGGTCGACGGGGTGAGTATACACCGTTT, the PBM binding z-score was found to be 0.859.
As for TAGCCGAGGTCATGGGCCAGTATACCACGCGAAC, the PBM binding z-score was found to be 3.43.
Regarding TCTAGTTGGTCACGGAGGTAACACACGACGGGTA, the PBM binding z-score is 3.23.
Regarding CCTACTGGGCCAGGGTCATTGATCAGTCAAAGCA, the PBM binding z-score was 0.898.
The same measure, in the same setting: with TCTGCTAGGTCAACGATGGACAGCTAATCTGCTA the figure was 2.13; with TCATATAGGTAAAGGTTAAAGTCGAACGATATGA, 5.06.
On the same count and under the same terms, with ACTAGTAGGCCAAGTTTGGGTCACTCAAACAAAG the figure was 0.504.
TCTTGTAGAACAGCAGGTTAAGAAAGCTGGCCAA gave a PBM binding z-score of 2.2.
Sequence CCTATTAGTTGACCATAAGGGCTACCGAAGCTCG displayed a PBM binding z-score of 0.219.
GCAGACAGGTGAAACGCGGGTAACTCAGGGTGGC gave a PBM binding z-score of -0.712.
CCTAGTTGGTCAGGAGGTCAAACACCGGATATGA had a PBM binding z-score of 1.67.
TCGAGTAGGTTACAAATGGGGCATTCAGCTTTCT displayed a PBM binding z-score of 1.43.
GCTGCTAGGTCAGGTAGGTCAGCTAACGGGTACG: the PBM binding z-score is -0.0602.
CCTAGTTGGTGAAGGTCACACACGCTATAGGTAC came in with a PBM binding z-score of 1.1.
On to CTACCAAGGTGAACAAGGCCGTTGATTACTATTC, for which the PBM binding z-score was -0.248.
Regarding TATACAGGGTCAAAGGCCAGAGTCCGAATGTCGA, the PBM binding z-score is 4.84.
Sequence CGTCCAAGGTCAAAGGTCAGTGTAGAGATGACGG showed a PBM binding z-score of 7.79.
Still for that read-out and setting: as for GTACGAAGGTGAATAGGTCGTTGATGAGTAGGCG, the figure is 0.421; as for CCTTACGGGTCAAGGTTATAGTACGGGTGGTACG, 1.91; as for ACAATGAGGTTATTAAGATCAGGGAATTGCGGTC, 0.622.
In turn, TCGAGTAGGTTACCAATGGGGCACTCAGCTTTCT showed a PBM binding z-score of 1.09.
In turn, CCTACTGGGCCATTCAGAGGTCCTTGATCATATG came in with a PBM binding z-score of -0.728.
